Values joined by “and” are separate entries in the source; they are usually repeats but may differ in a detail not shown here. Identical values can stand only once. Inconclusive results are not listed. Active and inactive are the calls of the source. Calls follow the shape of the dose curve; as a rule, active = well fitted inhibition curve with a large enough effect; inconclusive = small, poorly fitted or top-dose-only effect; inactive = flat fitted curve, though single readings scatter.
Assays:
CRL-7250 = normal cell line; assay: Cytotoxic Profiling of Annotated Libraries Using Quantitative High-Throughput Screening (AID 1296008); details: Five cell lines viability, CellTiter-Glo ATP luminescence, 48-72 h; max response: active compounds read low; as to max response: % is scaled to controls: 0 for no effect and ±100 for the full control effect
In short: (§1)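 Cytotoxicity was measured as CellTiter-Glo ATP luminescence, read after 10 min at room temperature. Compound treatment of the cells lasted 48 or 72 hr at 37 degrees Celsius in a qHTS format.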

HEK293 = assay: as above; details: Five cell lines viability, CellTiter-Glo ATP luminescence, 48-72 h; max response: active compounds read low
In short: as §1

HaCat [1] = assay: as above; details: Five cell lines viability, CellTiter-Glo ATP luminescence, 48-72 h; max response: active compounds read low
In short: as §1

NIH3T3 = assay: as above; details: Five cell lines viability, CellTiter-Glo ATP luminescence, 48-72 h; max response: active compounds read low
In short: as §1

HACAT [2] = assay: qHTS assay to identify novel small-molecules to repurpose for Merkel cell carcinoma treatment (AID 1296009); details: MCC and control cell lines, CellTiter-Glo viability, 72 h; at 44.8 µM (top of the series) unless noted
In short: (§2)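 After compound transfer in DMSO, plates were kept 72 hr at 37 degree celsius. Luminescent ATP signal from CellTiter-Glo served as viability measure, normalized against DMSO and no-cell controls.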

MCC-13 = assay: as above; details: MCC and control cell lines, CellTiter-Glo viability, 72 h; series mostly up to 46 µM
In short: as §2

MCC-26 = assay: as above; details: MCC and control cell lines, CellTiter-Glo viability, 72 h; series mostly up to 46 µM
In short: as §2

KB-3-1 = assay: Cytotoxic Profiling of Annotated Libraries Using Quantitative High-Throughput Screening (AID 1296008); details: Five cell lines viability, CellTiter-Glo ATP luminescence, 48-72 h; max response: active compounds read low; as to max response: % is scaled to controls: 0 for no effect and ±100 for the full control effect
In short: as §1

W2 = assay: qHTS profiling for inhibitors of Plasmodium falciparum proliferation (AID 504749); details: P. falciparum in erythrocytes, SYBR Green DNA, 72 h; series mostly up to 28.7 µM
In short: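 Three-day growth assay of blood-stage parasites in erythrocytes (0.3% parasitemia, 2.5% hematocrit) at 37 C, 5% CO2, quantified by SYBR Green DNA staining after overnight detergent lysis.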

HEK293T = assay: qHTS assay to identify novel small-molecules to repurpose for Merkel cell carcinoma treatment (AID 1296009); details: MCC and control cell lines, CellTiter-Glo viability, 72 h; at 44.8 µM (top of the series) unless noted
In short: as §2
Also: nearly all actives have a fitted effect of over 60% in size.
Potency is read from the fitted curve at half-maximal effect.

Nc1ncn([C@H]2C[C@H](O)[C@@H](CO)O2)c(=O)n1
inactive: max response (CRL-7250) -5.93% and -8.36% | outcome (HaCat [1]) | max response (NIH3T3) -24.2% | outcome (HACAT [2]) | Potency (MCC-13) | Potency (MCC-26)
active: Potency (HEK293) 18.7 µM

O=c1c(O)c(-c2ccc(O)cc2O)oc2cc(O)cc(O)c12
inactive: max response (CRL-7250) -3.27% | max response (HEK293) 4.53% | outcome (HaCat [1]) | max response (KB-3-1) -10.8% | max response (NIH3T3) -16.7% | outcome (HACAT [2]) | Potency (MCC-13) | Potency (MCC-26)

COc1ccccc1N1CCN(CCN(C(=O)C2CCCCC2)c2ccccn2)CC1
inactive: outcome (CRL-7250) | max response (HEK293) 3.7% | max response (HaCat [1]) 1.26% and -29.9% | max response (NIH3T3) -13.5% | outcome (NIH3T3) | Potency (MCC-13) | Potency (MCC-26)

C[C@]12CCC(=O)C=C1CC[C@@H]1[C@H]2[C@@H](O)C[C@@]2(C)[C@H]1CC[C@]2(O)C(=O)CO
inactive: Potency (W2) | max response (CRL-7250) -1.54% | outcome (HEK293) | max response (HaCat [1]) -4.53% | max response (KB-3-1) 33.4% | outcome (NIH3T3) | outcome (HEK293T) | Potency (MCC-13) | Potency (MCC-26)

CN(C)c1ccc2nc3ccc(=[N+](C)C)cc-3sc2c1
active: Potency (W2) 0.0478 µM | Potency (CRL-7250) 11.8 µM and 23.7 µM | Potency (HEK293) 1.66 µM and 1.33 µM | Potency (HaCat [1]) 3.72 µM and 10.6 µM | Potency (KB-3-1) 2.09 µM and 6.51 µM | Potency (NIH3T3) 5.26 µM and 3.35 µM | Potency (MCC-13) 7.43 µM and 2.66 µM

Cc1ccc(S(=O)(=O)NC(=O)NN2CC3CCCC3C2)cc1 (stereo not drawn)
inactive: outcome (CRL-7250) | max response (HEK293) 2.56% | outcome (HaCat [1]) | max response (KB-3-1) 5.5% and -19.7% | max response (NIH3T3) 2.24% and -2.1% | outcome (HACAT [2]) | Potency (MCC-13) | Potency (MCC-26)

CCCCCCCCCCCCCCCCCCCCCCO
inactive: Potency (W2) | outcome (CRL-7250) | max response (HEK293) 1.6% | max response (HaCat [1]) 4.38% | max response (KB-3-1) -15.7% and 8.97% | outcome (NIH3T3) | Potency (MCC-13)

COc1cc(Nc2c(C#N)cnc3cc(OCCCN4CCN(C)CC4)c(OC)cc23)c(Cl)cc1Cl
active: Potency (CRL-7250) 3.72 µM and 6.51 µM | Potency (HEK293) 2.37 µM and 4.18 µM and 11.6 µM | Potency (HaCat [1]) 841 nM and 1.66 µM and 2.31 µM | Potency (NIH3T3) 9.44 µM and 1.18 µM and 8.2 µM

N=C(N=C(N)N)N1CCOCC1
inactive: Potency (W2) | max response (CRL-7250) -16.7% and 0.819% | max response (HEK293) -13.7% and 0.579% | outcome (HaCat [1]) | max response (KB-3-1) -9.57% and 4.72% | max response (NIH3T3) -0.0574% and 2.52% | outcome (HACAT [2]) | Potency (MCC-13) | Potency (MCC-26)

CC(C)C[C@H](NC(=O)[C@H](Cc1ccccc1)NC(=O)c1cnccn1)B(O)O
active: Potency (CRL-7250) 59.6 nM and 51.7 nM | Potency (HEK293) 47.3 nM and 41.1 nM | Potency (HaCat [1]) 188 nM | Potency (KB-3-1) 58 nM and 105 nM | Potency (NIH3T3) 53.1 nM and 11.6 nM | Potency (MCC-26) 0.0376 µM

CCN(CC)CCOc1ccc(Nc2ncc3cc(-c4c(Cl)cccc4Cl)c(=O)n(C)c3n2)cc1
active: Potency (CRL-7250) 16.6 nM | Potency (HEK293) 0.209 µM | Potency (HaCat [1]) 264 nM | Potency (KB-3-1) 296 nM | Potency (NIH3T3) 74.3 nM | Potency (MCC-13) 2.64 µM

O=c1c(O)c(-c2cc(O)c(O)c(O)c2)oc2cc(O)cc(O)c12
inactive: max response (CRL-7250) 3.08% | max response (HEK293) -2.69% | outcome (HaCat [1]) | max response (NIH3T3) -26.9% | outcome (HACAT [2]) | Potency (MCC-13) | Potency (MCC-26)

C[Se]CCC(N)C(=O)O (stereo not drawn)
inactive: max response (CRL-7250) -3.1% | max response (HEK293) -11.1% | max response (HaCat [1]) -19.1% | max response (KB-3-1) -9.75% | outcome (NIH3T3) | Potency (MCC-13) | Potency (MCC-26)

O=P(O)(O)C(O)(Cn1ccnc1)P(=O)(O)O
inactive: Potency (W2) | outcome (CRL-7250) | max response (HEK293) -11% | outcome (HaCat [1]) | max response (KB-3-1) -1.09% and 1.16% | max response (NIH3T3) -2.33% | outcome (HACAT [2]) inactive [at 17.4 µM] | Potency (MCC-13)

S=c1nc[nH]c2nc[nH]c12
inactive: max response (CRL-7250) -19.8%
active: Potency (HEK293) 6.68 µM and 13.2 µM | Potency (HaCat [1]) 14800 nM | Potency (KB-3-1) 7430 nM | Potency (NIH3T3) 1.88 µM and 4.69 µM | Potency (MCC-13) 2.99 µM and 11.8 µM

CC(C)c1ccc2c(c1)c(SC(C)(C)C)c(CC(C)(C)C(=O)O)n2Cc1ccc(Cl)cc1
inactive: max response (CRL-7250) -29.4% | max response (HEK293) -2.03% | max response (HaCat [1]) -20.8% | max response (KB-3-1) -8.99% | outcome (NIH3T3) | Potency (MCC-13) | Potency (MCC-26)
